# MEP2 TOR yeast: alters MEP2-GFP fluorescence in TOR pathway yeast screen; S. cerevisiae MEP2-GFP strain, flow cytometry GFP, 3 h; 100% = DMSO control level; GFP response vs DMSO, % at 10 µM; 330,000 tested, 0.51% active; AID 2016;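 active = GFP response versus DMSO above a set limit, roughly screen mean plus 3 SD, cut at about 180% in these data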;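 note: median GFP fluorescence of the barcode-gated MEP2-GFP cells per well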
# AGP1-GFP MLPCN: alters AGP1-GFP fluorescence in TOR pathway yeast screen. S. cerevisiae AGP1-GFP multiplex flow cytometry, 3 h; GFP as percent of DMSO wells. GFP response vs DMSO, % at 10 µM. AID 2066. 320,000 tested, 0.02% active;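 active = GFP response relative to DMSO above a set limit, near screen average plus 3 SD, cut at about 150% in these data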;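 note: median GFP channel fluorescence of the gated AGP1 strain per well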
# LAP4 TOR yeast: alters LAP4-GFP fluorescence in TOR pathway yeast screen | S. cerevisiae LAP4-GFP multiplex, flow cytometry GFP, 3 h; median GFP as percent of DMSO wells | GFP response vs DMSO, % at 10 µM | 320,000 tested, 0.34% active;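 active = GFP response vs DMSO above a set limit, about the screen mean plus 3 SD, cut at about 150% in these data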
# RPL19A TOR yeast: yeast TOR pathway RPL19A-GFP modulation; percent response vs DMSO, % at 10 µM; 330,000 tested, 0.3% active; S. cerevisiae RPL19A-GFP strain, flow cytometry, 3 h; active compounds read low;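 active = percent response vs DMSO below 50%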;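 note: median channel GFP fluorescence of the barcoded RPL19A-GFP strain; ratio of sample median GFP to plate DMSO average so 100% = DMSO; lower means less RPL19A-GFP as with rapamycin TOR inhibition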
# CIT2-GFP yeast: modulators of TOR pathway CIT2-GFP in S. cerevisiae; S. cerevisiae CIT2-GFP strain, flow cytometry, 3 h; 100 means same as DMSO wells; 320,000 tested, 0.065% active; GFP response vs DMSO, % at 10 µM;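 active = GFP response relative to DMSO above a set limit, near the screen mean plus 3 SD, cut at about 150% in these data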;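 note: ratio of well median GFP fluorescence to mean of DMSO wells on the plate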
# LAP4-GFP pick2: second confirmation of modulators of TOR reporter LAP4-GFP in yeast. shares compounds with LAP4 TOR yeast. S. cerevisiae LAP4-GFP strain, flow cytometry GFP, 3 h. GFP response vs DMSO, % at 10 µM. 590 tested, 20% active;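 active = GFP signal as percent of the solvent control above about 150%, meaning raised reporter expression, limit read from the data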;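 note: ratio of well median GFP fluorescence to plate DMSO mean so 100% = DMSO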
# MEP2-GFP pick2: second confirmation of modulators of TOR reporter MEP2-GFP in yeast; shares compounds with LAP4 TOR yeast; S. cerevisiae MEP2-GFP strain, flow cytometry GFP, 3 h; GFP response vs DMSO, % at 10 µM; 590 tested, 10% active; AID 2622;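 active = GFP signal above 150% of the solvent control wells, that is a rise of more than half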;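 note: median channel GFP fluorescence of all gated yeast cells per well; ratio of median GFP to plate DMSO average so 100% = DMSO level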
# RPL19A-GFP pick2: yeast RPL19A-GFP TOR reporter modulation, second cherry pick. shares compounds with LAP4 TOR yeast. S. cerevisiae RPL19A-GFP strain, flow cytometry GFP, 3 h; active compounds read low; 100% means same as DMSO wells. GFP response vs DMSO, % at 10 µM. 590 tested, 3% active;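 active = under 65% GFP response relative to DMSO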;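 note: median GFP channel fluorescence per well over the all cells gate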
# CIT2-GFP pick2: reconfirmed modulator of CIT2-GFP TOR reporter in yeast. shares compounds with LAP4 TOR yeast. S. cerevisiae CIT2-GFP strain, flow cytometry GFP, 3 h; DMSO control wells read 100%. GFP response vs DMSO, % at 10 µM. 590 tested, 8% active. AID 2624;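 active = GFP response vs DMSO above about 150%, limit read from the data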;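 note: median green fluorescence per well over all gated yeast cells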
# AGP1 GFP CP2: yeast AGP1-GFP TOR reporter modulation, second cherry pick; 590 tested, under 10 active; S. cerevisiae AGP1-GFP strain, flow cytometry GFP, 3 h; percent response vs DMSO, % at 10 µM; shares compounds with LAP4 TOR yeast; AID 2643;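 active = over 150 percent of DMSO response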;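 note: median GFP channel fluorescence over all cells without mother daughter split; sample median GFP divided by mean DMSO control so 100% equals DMSO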
# s288c autofluor: counter-screen for compound autofluorescence in yeast s288c cells; shares compounds with LAP4 TOR yeast; S. cerevisiae s288c, 520 nm autofluorescence, flow cytometry, 3 h; active compounds read high; zero means same as solvent-only cells; fluorescence change (kMESF span) at 33 µM; 610 tested, under 10 active; AID 2757;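 active = fluorescence span over the dose series, or activity score, above about 33, limit read from the data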
# s288c autofl DR: counter-screen for autofluorescence of TOR hits in yeast s288c | fluorescence change (span) at 33 µM | shares compounds with LAP4 TOR yeast | S. cerevisiae s288c parental, compound autofluorescence, flow cytometry, 3 h | 110 tested, under 10 active | AID 488829;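 active = fluorescence change span, or the activity score built from it, above 25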
# TORC1 bypass gr: stops wildtype yeast growth while TORC1 bypass cells still grow; shares compounds with LAP4 TOR yeast; S. cerevisiae BY4741 spot growth rating, 48-72 h; active compounds read low; growth rating (0-3) at 30 µM; 120 tested, under 10 active; AID 504456;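 active = growth rating at most 1 for wild type yeast while the TORC1 bypass strain still grows fully, rated 3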
# * hit, by the source's call; . = no result shown. Shown are actives, neighbours in structure and some others; about 0.93% of the full set was active somewhere.
SMILES,MEP2 TOR yeast,AGP1-GFP MLPCN,LAP4 TOR yeast,RPL19A TOR yeast,CIT2-GFP yeast,LAP4-GFP pick2,MEP2-GFP pick2,RPL19A-GFP pick2,CIT2-GFP pick2,AGP1 GFP CP2,s288c autofluor,others
CCOc1ccc(N=Cc2c(O)n(CCc3ccc(OC)c(OC)c3)c(=O)[nH]c2=O)cc1,95.2,93.3,105.9,96.3,87.0,.,.,.,.,.,.,
CCOc1ccc(N2C(=O)/C(=C\c3cccs3)C(=O)NC2=S)cc1,83.2,62.3,103.0,52.2,45.4,168.3*,131.4,70.4,74.6,70.7,-0.4,
COc1ccc(-n2c(O)c(C=NCCCn3ccnc3)c(=O)[nH]c2=O)cc1,103.9,105.4,101.9,98.3,104.2,.,.,.,.,.,.,
NCCc1ccc(OCc2ccccc2)c(OCc2ccccc2)c1,106.4,105.4,113.2,96.2,84.1,.,.,.,.,.,.,
C=C1C(=O)O[C@@H]2C[C@@H](C)[C@H]3C=CC(=O)[C@]3(O)C[C@@H]12,206.9*,25.8,90.8,99.1,54.3,102.2,103.1,99.3,100.1,98.6,.,
CC1(C)OC(c2ccccc2)=C/C(=C/C=C2C(=O)NC(=S)NC2=O)O1,125.8,75.2,179.2*,92.1,.,.,.,.,.,.,4.49,
Fc1ccc(C(OCCN2CCN(CCCc3ccccc3)CC2)c2ccc(F)cc2)cc1,99.2,87.9,207.6*,75.8,86.6,103.2,104.8,98.5,107.1,100.7,.,
O=c1oc2ccccc2c(O)c1[C@H]1c2ccc(O)cc2Oc2c1c(=O)oc1ccccc21,91.9,61.1,242.7*,98.1,59.5,.,.,.,.,.,0,
C[n+]1c(-c2ccccc2)c2cc(N)ccc2c2ccc(N)cc21,96.1,82.0,90.1,92.8,84.9,.,.,.,.,.,.,
O=C(CCCOc1ccc(Cl)cc1Cl)N1CCC2(CC1)OCCO2,109.2,97.7,107.3,99.4,90.7,.,.,.,.,.,.,
COC(=O)C1=C(c2ccc(OCc3ccccc3)cc2)C[C@@H]2CC[C@H]1N2C(=O)NCCCc1ccccc1,93.3,96.9,100.1,95.2,98.8,.,.,.,.,.,.,
CCC(Oc1cc(Cl)ccc1Cl)C(=O)N1CCC2(CC1)OCCO2 (configuration not stated),120.5,121.5,102.6,107.9,167.4*,98.1,101.5,100.4,100.7,102.0,.,
C[C@H]1C[C@@H](C)C(=O)[C@@H]([C@H](O)CC2CC(=O)NC(=O)C2)C1,81.1,53.1,136.7,57.5,44.0,129.3,158.9*,74.3,87.6,73.8,1.3,s288c autofl DR=0.51;TORC1 bypass gr=0
Nc1ccc2ccc3cccc[n+]3c2c1,224.3*,111.2,147.6,119.5,191.5*,.,.,.,.,.,14.7,
C=C1C(O)[C@@H]2O[C@]3(CC[C@H](/C=C/C(C)[C@@H]4CC(C)=CC5(O[C@H](C[C@@](C)(O)C(=O)O)CCC5O)O4)O3)CC[C@H]2O[C@@H]1C(O)CC(C)[C@H]1OC2(CCCCO2)CCC1C (some centres not stated),83.9,80.2,266.5*,98.1,50.4,268.3*,124.8,124.4,86.0,102.7,0.4,
CCN1CCN(c2ccc(N)cc2)CC1,89.6,97.1,95.4,87.6,89.2,.,.,.,.,.,.,
CCN1CCN(c2ccc(N)cc2C)CC1,140.2,70.9,96.6,61.2,99.5,100.0,103.2,99.6,102.9,99.4,.,
Cn1nc(-c2ccc(OCC(=O)N3CCN(Cc4ccccc4)CC3)cc2)c2ccccc2c1=O,108.2,112.1,102.2,111.0,112.8,.,.,.,.,.,.,
CCOP(=O)(OCC)c1cccc(OP(=O)(c2cccc([N+](=O)[O-])c2)c2cccc([N+](=O)[O-])c2)c1,94.7,114.7,116.7,101.0,109.5,.,.,.,.,.,.,
O=C1NC(=O)C(=Cc2ccc(SC3CCCCC3)o2)C(=O)N1,84.2,51.7,141.6,60.5,53.2,120.2,134.8,68.5,75.8,69.0,.,
NC1=C([N+](=O)[O-])C(c2ccc3c(c2)OCO3)c2c(c3ccccc3oc2=O)O1 (configuration not stated),103.7,100.5,105.0,98.9,96.0,.,.,.,.,.,.,
CN(C)C(=S)SSC(=S)N(C)C,91.7,75.8,200.7*,93.7,71.1,128.8,106.5,95.0,109.7,93.5,.,
NS(=O)(=O)c1ccc(-c2ccc(C=C3C(=O)NC(=O)NC3=O)o2)cc1,104.1,81.1,113.0,90.1,87.5,.,.,.,.,.,.,
CCOc1ccc(N2C(=O)/C(=C/c3ccco3)C(=O)NC2=S)cc1,99.3,89.0,123.3,95.1,94.7,.,.,.,.,.,.,

# From PubChem BioAssay
